This is an account of results in PubChem BioAssay (NCI).

Compounds without any hit were thinned out: in the full panel of roughly 83,000, 20% have a hit.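 Growth was measured after 48 h exposure to one concentration of compound in 96-well plates. Values under 10 count as active.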 The source made the active and inactive calls.

For this test, the system named is OVCAR-4 ovarian. As to the kind of experiment: NCI-60 one-dose screen, 48 h (100 = growth as untreated, 0 = no growth, -100 = all killed). To be noted: 10 µM unless noted.
With `Cn1nc(C(F)(F)F)cc1-c1cc(Cl)c(OCc2ccc(Cl)cc2)c(-c2ccc(Cl)c(C(F)(F)F)c2)c1O`, the growth was 17.2% (inactive).
As for `CC(=O)O[C@H]1[C@H](CC#CC#CC[C@@H]2C[C@]3(C)[C@H]4CC=C5[C@H]6[C@@H](C)[C@H](C)CC[C@]6(C(=O)NCCN(CCN)CCN)CC[C@@]5(C)[C@]4(C)CC[C@H]3C(C)(C)[C@H]2OC(C)=O)C[C@]2(C)[C@H]3CC=C4[C@H]5[C@@H](C)[C@H](C)CC[C@]5(C(=O)NCCN(CCN)CCN)CC[C@@]4(C)[C@]3(C)CC[C@H]2C1(C)C`, the growth was 97.4% (inactive).
For the molecule `CC(=O)c1ccc(Nc2nc(Cl)nc(Oc3c(Cl)cccc3Cl)n2)cc1`, the growth is 67.2% (inactive).
With `Oc1[nH]c2ccccc2c1/C=c1/ccc2c(c1)N=C(c1ccc(C(F)(F)F)cc1)N=2`, the growth was 69.1% (inactive).
The value for `Brc1cccc(-n2ncc3c(Nc4ccc(-c5nnc(-c6ccccc6)o5)cc4)ncnc32)c1` was 107% (inactive); that for `CCNC(=S)N(Cc1ccccc1)Cc1ccccc1` was 124% (inactive).
Turning to `COc1cccc(CC(C)=C(c2ccc(OCCCN(C)C)cc2)c2ccc(OCCCN(C)C)cc2)c1`, the growth is -22.2% (active).
To `N[C@@H](CO)C(=O)O` belongs 109% (inactive).
With `O=C(c1ccc(C(F)(F)F)c(Cl)c1)N(Cc1ccc(Cl)cc1)c1ccc(-c2cc(C(F)(F)F)[nH]n2)c(O)c1`, the growth was 19.9% (inactive).
The value for `c1ccc(C(Nc2ccccn2)(c2ccccc2)c2ccccc2)cc1` was 79.9% (inactive).
The value for `CC[C@H](Nc1nc(N)nc(N)c1Cl)c1nc2cccc(NCc3ccc(C(=O)NO)cc3)c2c(=O)n1-c1ccccc1` was 5.36% (active); that for `N#Cc1nc(-c2ccc(Cl)cc2)cc(-c2ccc(Nc3nc(N4CCCCC4)nc(N4CCCCC4)n3)cc2)c1N` was 110% (inactive).
Take `C#CC[C@@H]1C[C@]2(C)[C@H]3CC=C4[C@H]5[C@@H](C)[C@H](C)CC[C@]5(C(=O)NCCCCN)CC[C@@]4(C)[C@]3(C)CC[C@H]2C(C)(C)[C@H]1OC(C)=O`: the growth was 68.3% (inactive).
On to `Cn1nc(C(F)(F)F)cc1-c1c[nH]c(OCc2ccc(Cl)cc2)c(-c2ccc(Cl)c(C(F)(F)F)c2)c1=O`, for which the growth is 15.3% (inactive).
Turning to `COc1ccc(NC(=O)c2ccc(C(F)(F)F)nc2Nc2ccc(Cl)cc2C)cc1Cl`, the growth was 24.6% (inactive).
To `O=C(Cn1nncc1CN1C(=O)CSC1=O)Nc1ccc(F)cc1` belongs 103% (inactive); to `COc1ccc(NC(=O)/C=C/c2ccc(Cl)c(Cl)c2)cn1`, 20.5% (inactive); to `CCCCNCC(O)c1cc(-c2ccc(C(F)(F)F)cc2)nc(-c2ccc(C(F)(F)F)cc2)c1` (centres undefined), -93.9% (active).
The value for `CCCc1cc2c(cc1CN(Cc1cc3c(cc1CCC)OCO3)C(=N)OCC)OCO2` was 77.9% (inactive); that for `CCCNC(=S)N/N=C(\C)c1ccccn1` was 14.8% (inactive); that for `C#CC[C@@H]1C[C@]2(C)[C@H]3CC[C@@H]4[C@H]5C(C(=C)C)CC[C@]5(C(=O)NCCCN5CCN(CCCN)CC5)CC[C@@]4(C)[C@]3(C)CC[C@H]2C(C)(C)[C@H]1OC(C)=O` (some centres undefined) was -42.3% (active).
`COc1cc2nccc(Oc3ccc(NC(=O)C4(C(=O)Nc5c(F)cc(F)cc5F)CC4)cc3)c2cc1Oc1ccc(N)cn1`: the growth was 28.4% (inactive).
The value for `COc1ccc2[nH]c(C(=O)OCc3ccc4cccc(O)c4n3)cc2c1` was -59.2% (active); that for `CCOCC(O)(c1ccc(Cl)cc1)c1ccc(Cl)cc1` was 112% (inactive); that for `Cc1cc(C)cc(NC(=O)Cn2nncc2CN2C(=O)CSC2=O)c1` was 106% (inactive).
Regarding `Cc1ccc(NC(=O)Cn2nncc2CN2C(=O)CSC2=O)cc1C`, the growth is 104% (inactive).
To `COC(=O)/C=C/c1cc(OC(C)=O)c2c(c1)[C@@H](C(=O)OC)[C@H](c1ccc(OC(C)=O)c(OC(C)=O)c1)O2` belongs 30.4% (inactive); to `N=c1n(Cc2ccccc2)c(N)cc(=O)n1Cc1ccccc1`, 34.1% (inactive).
Consider `CC(C)[C@H](CN)NC[C@H](C)NS(=O)(=O)c1ccc(C(C)(C)C)cc1`, for which the growth was 87.5% (inactive).
The value for `COc1ccc(/C(=C\c2ccc3c(c2)OCO3)C(=O)Nc2nc3ccccc3s2)cc1` was 101% (inactive); that for `Cc1ccc(-c2cnc3sc4ccc(Cl)cc4n23)cc1` was 86.9% (inactive); that for `COc1cc(C2Nc3ccccc3S2)cc(CN2CCOCC2)c1O` (centres undefined) was 87.5% (inactive).
To `CC1=C(O)C(=O)C(c2c(C)cc(C)c(Br)c2C)=C(O)C1=O` belongs 45.6% (inactive).
As for `CC(C)OC(=O)c1ccc([N+](=O)[O-])cc1`, the growth was 111% (inactive).
To `COc1cc(CN2CCO[C@H](COc3cccc(F)c3)C2)ccc1Cl` belongs 9.51% (active); to `COc1cc(NC(C)CCCN)c2ncccc2c1Oc1ccc(Cl)cc1` (centres undefined), 56.3% (inactive); to `OC(c1cc(-c2ccc(C(F)(F)F)cc2)nc(-c2ccc(C(F)(F)F)cc2)c1)C1CCCCN1` (centres undefined), -92% (active).
Consider `C=CCn1c(C)nc2cc(Nc3nc(Nc4ccc5nc(C)n(CC=C)c5c4)nc4ccccc34)ccc21`, for which the growth was 99.5% (inactive).
Take `Fc1ccc2c(CN3CCO[C@H](COc4cccc(Cl)c4)C3)c[nH]c2c1`: the growth was 71.2% (inactive).
